Active and inactive are the calls of the source. The call rests on the fitted dose curve; in most records, active means well fitted curve in the direction sought with a large enough effect in the repeat runs; inconclusive means weak or mixed curves; inactive means flat fitted curve, though single readings scatter.
Test: qHTS assay to test for compound auto fluorescence at 590 nm (red) in HepG2 cell free culture (AID 720684)
Details: cell-free medium autofluorescence, red 540/590 nm; series mostly up to 91.3 µM; fluorescence, % of Rose Bengal: at the top concentration
Procedure, shortened: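 Red fluorescence (540 nm excitation, 590 nm emission) was measured after compound transfer into cell-free MEM supplemented with 10% FBS. Values are equivalencies against Rose Bengal sodium.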
For `Cc1cc(O)cc(C)c1Cl`, the outcome was “inactive”.
With `COCC(=O)O` the outcome was “inactive”.
With `O=Nc1ccc(O)cc1` the outcome was “inactive”.
In the case of `Oc1ccc(OCc2ccccc2)cc1`, the outcome is reported as “inactive”.
In the case of `CC(C)Cc1ccccc1`, the outcome is reported as “inactive”.
For `CN(C)c1cccc(O)c1`, the outcome was “inactive”.
For `CCOC(=O)C1OC1c1ccccc1` (centres undefined), the outcome was “inactive”.
For `Cc1cc(NS(=O)(=O)c2ccc(N)cc2)no1`, the outcome was “inactive”.
For `CC1COc2ccccc2N1C(=O)C(Cl)Cl` (centres undefined), the outcome was “inactive”.
With `CCc1ccc(O)cc1` the outcome was “inactive”.
In the case of `OC1CCCC1`, the outcome is reported as “inactive”.
In the case of `CCCCNC(N)=O`, the outcome is reported as “inactive”.
In the case of `CS(=O)(=O)c1ccc([C@@H](O)[C@@H](CO)NC(=O)C(Cl)Cl)cc1`, the outcome is reported as “inactive”.
In the case of `Clc1cc(Cl)c(Cl)cc1Cl`, the outcome is reported as “inactive”.
For `CC(C)(C)C(=O)C1C(=O)c2ccccc2C1=O`, the outcome was “inactive”.
In the case of `CC(=O)Nc1ccc(C(=O)O)cc1`, the outcome is reported as “inactive”.
For `CCCCCCCCCCCCN`, the outcome was “inactive”.
For `CCCCC(CC)COC(C)=O` (centres undefined), the outcome was “inactive”.
For `CCCCCC/C=C/CCCCCCCC(=O)O`, the outcome was “inactive”.
For `O=C1O[C@H](CO)[C@@H](O)[C@H](O)[C@H]1O`, the outcome was “inactive”.
For `O=C1N=C(O)CN1/N=C/c1ccc(-c2ccc([N+](=O)[O-])cc2)o1`, the outcome was “inactive”.
With `Nc1cc(-c2ccncc2)c[nH]c1=O` the outcome was “inactive”.
For `OCC1CCCO1` (centres undefined), the outcome was “inactive”.
With `C[C@@H](O)[C@H]1C(=O)N2C(C(=O)O)=C(S[C@@H]3CN[C@H](C(=O)N(C)C)C3)[C@H](C)[C@H]12` the “fluorescence, % of Rose Bengal” value was -0.427% [at 46 µM] (inactive).
With `CCCCCCCCCCC=CC1CC(=O)OC1=O` (centres undefined) the outcome was “inactive”.
With `COC(=O)Nc1nc2ccc(Sc3ccccc3)cc2[nH]1` the outcome was “inactive”.
With `OCCOCCOCCOCCO` the outcome was “inactive”.
In the case of `O=C(O)c1ccc([N+](=O)[O-])cc1`, the outcome is reported as “inactive”.
With `C=C(C)C(=O)OCC(CC)(COC(=O)C(=C)C)COC(=O)C(=C)C` the outcome was “inactive”.
In the case of `Clc1ccc(Cl)c(Cl)c1Cl`, the outcome is reported as “inactive”.
For `C=C1C2CCC(C2)C1(C)C` (centres undefined), the outcome was “inactive”.
With `CC(C)(C)C1CCC(O)CC1` (centres undefined) the outcome was “inactive”.
For `Cc1ccc(N)c(S(=O)(=O)O)c1`, the outcome was “inactive”.
In the case of `O=c1c(-c2ccc(O)cc2)coc2cc(O)ccc12`, the “fluorescence, % of Rose Bengal” value is reported as 0.188% (inactive).
In the case of `COCC(C)O` (centres undefined), the outcome is reported as “inactive”.
With `CC1CC(OC(=O)c2ccccc2O)CC(C)(C)C1` (centres undefined) the outcome was “inactive”.
For `CCOC(=O)/C=C\C(=O)OCC`, the outcome was “inactive”.
With `CCCCCCCCCCCCOCC1CO1` (centres undefined) the outcome was “inactive”.
For `C[C@@H]1O[C@@H](OC[C@H]2O[C@@H](Oc3c(-c4ccc(O)c(O)c4)oc4cc(O)cc(O)c4c3=O)[C@H](O)[C@@H](O)[C@@H]2O)[C@H](O)[C@H](O)[C@H]1O`, the outcome was “inactive”.

Source: PubChem BioAssay (Tox21)
On the % scale 0 is the no-effect control and ±100 the full control effect.
